The whole screen tested about 5,500 compounds, of which about 2,000 (36%) were called active. Another 18% or so got no clear call; they are omitted. No stated cut-off is given here; in the data, active means normalized growth mostly below about 0.91 (no sharp cut-off); inconclusive means no clear call, values can overlap the other calls; inactive means mostly above about 0.92. This is one part of the list.
Assay: chemical genetic growth profiling, strain panel (AID 1159580);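 further: tested at 20 µM; growth read once vehicle control cultures reached saturation at 30 °C; 1 = growth at the plate median or of vehicle wells; lower values mean less growth of the strain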
Conditions: S. cerevisiae deletion strains, growth OD
[1] = locus YAL013W, strain DEP1, hits give low values
[2] = locus YBR229C, strain ROT2, hits give low values
[3] = locus YCL061C, strain MRC1, hits give low values
[4] = locus YDL101C, strain DUN1, hits give low values
[5] = locus YDL134C, strain PPH21, hits give low values
[6] = locus YDR150W, strain NUM1, hits give low values
[7] = locus YEL061C, strain CIN8, hits give low values
[8] = locus YGR078C, strain PAC10, hits give low values
[9] = locus YHR030C, strain SLT2, hits give low values
[10] = locus YHR087W, strain rtc3, hits give low values
[11] = locus YJL187C, strain SWE1, hits give low values
[12] = locus YJR043C, strain POL32, hits give low values
[13] = locus YJR075W, strain HOC1, hits give low values
[14] = locus YKL190W, strain CNB1, hits give low values
[15] = locus YLR039C, strain RIC1, hits give low values
[16] = locus YLR058C, strain SHM2 (second series), hits give low values
[17] = locus YLR085C, strain ARP6, hits give low values
[18] = locus YLR262C, strain YPT6, hits give low values
[19] = locus YML094W, strain GIM5, hits give low values
[20] = locus YMR219W, strain ESC1, hits give low values
[21] = locus YMR263W, strain SAP30, hits give low values
[22] = locus YNL153C, strain GIM3, hits give low values
[23] = locus YNL298W, strain CLA4 (second series), hits give low values
[24] = locus YNL322C, strain KRE1, hits give low values
[25] = locus YNR030W, strain Alg12, hits give low values
[26] = locus YPL055C, strain LGE1, hits give low values
[27] = locus YPL241C, strain CIN2, hits give low values
[28] = locus YPR135W, strain CTF4, hits give low values

Measured: normalized growth

CCCCCCCCCCCCN1CNC(=S)NC1
active: [1] 0.804 | [2] 0.81 | [3] 0.68 | [4] 0.652 | [5] 0.451 | [7] 0.441 | [8] 0.813 | [9] 0.291 | [10] 0.767 | [11] 0.688 | [12] 0.727 | [13] 0.858 | [14] 0.515 | [17] 0.141 | [19] 0.513 | [20] 0.786 | [21] 0.782 | [22] 0.801 | [23] 0.325 | [25] 0.419 | locus YOL006C, strain TOP1, hits give low values 0.123 | [26] 0.541 | [27] 0.484 | [28] 0.382
inactive: [6] 0.846 | [15] 0.985 | [16] 0.988 | [18] 1.01 | [24] 0.956

S=C1NCN(CCN2CCCC2)CN1
inactive: [1] 1 | [2] 0.996 | [3] 0.988 | [4] 0.984 | [5] 0.975 | [6] 0.96 | [7] 1.03 | [8] 0.997 | [9] 1.04 | [10] 1.04 | [11] 1.01 | [12] 0.986 | [13] 0.997 | [14] 0.977 | [15] 0.991 | [16] 1.01 | [17] 0.98 | [18] 0.972 | [19] 1 | [20] 1.01 | [21] 1 | [22] 0.993 | [23] 0.987 | [24] 0.995 | [25] 0.994 | [26] 1.01 | [27] 0.973 | [28] 0.962

Cn1c2c(c(=O)n(C)c1=O)CN(CCCCCCO)CN2
inactive: [1] 1 | [2] 1.01 | [3] 1.01 | [4] 1 | [5] 1.02 | [6] 0.982 | [7] 1.01 | [8] 0.999 | [9] 1.07 | [10] 1 | [12] 0.99 | [13] 1.01 | [14] 0.994 | [15] 1.02 | [16] 1 | [17] 1.1 | [18] 1.03 | [19] 1.05 | [20] 1 | [21] 1 | locus YMR307W, strain GAS1, hits give low values 1.04 | locus YNL128W, strain TEP1, hits give low values 1.01 | [22] 0.999 | [23] 1.1 | [24] 0.998 | [25] 1.04 | [26] 1.02 | [27] 1.05 | [28] 1.02

From PubChem BioAssay AID1159580 (chemical genetic matrix, 2015)
